Records with an inconclusive call do not appear. The source made the active and inactive calls. Unless noted, calls follow the shape of the dose curve; as a rule, active = well fitted curve in the direction sought with a large enough effect in the repeat runs; inconclusive = weak or mixed curves; inactive = no such curve, though single readings can be large; an effect the other way counts as inactive or inconclusive.
Columns and labels:
[1] = qHTS RealTime-Glo MT Cell Viability Assay in HEK293 cells - 24 hour (AID 1224886); also: top concentration of the series differs between compounds; % is scaled to controls: 0 for no effect and ±100 for the full control effect; nearly all actives have a fitted effect of over 50% in size
Method in brief: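 Cells + reagent dispensed (600 cells/well, HEK293) → 5 h at 37 C/5% CO2 → 23 nL compound in DMSO pinned → 40 h at 37 C → luminescence read at 0, 8, 16, 24, 32, 40 h.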

[2] = qHTS RealTime-Glo MT Cell Viability Assay in HEK293 cells - 8 hour (AID 1224887); also: top concentration of the series differs between compounds; % is scaled to controls: 0 for no effect and ±100 for the full control effect; nearly all actives have a fitted effect of over 50% in size
Method in brief: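 600 cells/well were plated with the nonlytic NanoLuc/prosubstrate reagent, pre-incubated 5 h, then given 23 nL of compound in DMSO. Incubation at 37 C for 40 h, with luminescence from viable-cell-reduced substrate read repeatedly from 0 h.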

[3] = A CellTox Green Cytotoxicity Assay to monitor cytotoxicity in HEK293 cells - 16 hour (AID 1224888); also: % is scaled to controls: 0 for no effect and ±100 for the full control effect; nearly all actives have a fitted effect of over 35% in size
Method in brief: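 HEK293 cells, 600/well, were preincubated 5 hours and then exposed to compounds at 37 C for up to 40 hours. A cell-impermeant cyanine dye staining dead-cell DNA was read by fluorescence at 0, 8, 16, 24, 32 and 40 h time points.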

[4] = qHTS RealTime-Glo MT Cell Viability Assay in HepG2 cells - 0 hour (AID 1224889); also: % is scaled to controls: 0 for no effect and ±100 for the full control effect; nearly all actives have a fitted effect of over 50% in size
Method in brief: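 Real-time, nonlytic viability: 600 HepG2 cells/well mixed with NanoLuc enzyme plus prosubstrate; 5 h settle, compound (DMSO) added by pintool; luminescence monitored over 40 h at 37 C.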

[5] = A CellTox Green Cytotoxicity Assay to monitor cytotoxicity in HepG2 cells - 8 hour (AID 1224890); also: % is scaled to controls: 0 for no effect and ±100 for the full control effect; nearly all actives have a fitted effect of over 45% in size
Method in brief: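 HepG2 cells, 600/well, preincubated 5 h with CellTox Green dye, then exposed to Tox21 compounds in DMSO at 37 C for up to 40 h. Dead-cell DNA fluorescence read at the indicated time point.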

[6] = qHTS assay to identify small molecule antagonists of the estrogen receptor alpha (ER-alpha) signaling pathway using the BG1 cell line in the presence of 0.1 nM 17-beta-estradiol - cell viability counter screen (AID 1259241); also: % is scaled to controls: 0 for no effect and ±100 for the full control effect; nearly all actives have a fitted effect of over 40% in size
Method in brief: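 VM7Luc4E2, 4,000 cells/well, phenol red-free medium + 10% charcoal-stripped FBS; 24 hr plating; cpd + 0.1 nM E2 final, 22 hr 37C/5% CO2; CellTiter-Fluor 30 min, fluorescence.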

[7] = qHTS assay to identify small molecule antagonists of the androgen receptor (AR) signaling pathway using the MDA cell line in the presence of 0.5 nM R1881 - cell viability counter screen (AID 1259242); also: % is scaled to controls: 0 for no effect and ±100 for the full control effect; nearly all actives have a fitted effect of over 45% in size
Method in brief: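 MDA-kb2 cells (MMTV-luciferase, AR/GR responsive) were treated with compounds plus 0.5 nM R1881 (final) for 16 hr at 37C, 0% CO2. Viability was then read in the same wells as live-cell protease fluorescence (CellTiter-Fluor, 30 min).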

[8] = target: Estrogen receptor (Homo sapiens) (UniProt P03372); assay: qHTS assay to identify small molecule antagonists of the estrogen receptor alpha (ER-alpha) signaling pathway using the BG1 cell line in the presence of 0.1 nM 17-beta-estradiol (AID 1259244); also: % is scaled to controls: 0 for no effect and ±100 for the full control effect; nearly all actives have a fitted effect of over 50% in size
Method in brief: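 VM7Luc4E2 cells (endogenous full-length ER-alpha, 4×ERE-luciferase), kept 5 days in phenol red-free, charcoal-stripped FBS medium; 4,000 cells/well. Compounds added with 0.1 nM (final) 17beta-estradiol, 22 hr at 37C; luminescence read with ONE-Glo after 30 min.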

[9] = qHTS assay to identify small molecule HDAC inhibitors (AID 1259364); also: top concentration of the series differs between compounds; % is scaled to controls: 0 for no effect and ±100 for the full control effect; nearly all actives have a fitted effect of over 45% in size
Method in brief: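 Wild-type HCT-116 cells, plated overnight at 37 C, exposed to compounds 2 hr at 37 C; luminogenic HDAC-Glo substrate then added 30 min at room temperature. Luminescence reports relative endogenous class I/II HDAC activity.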

[10] = qHTS assay to identify small molecule HDAC inhibitors - cell viability counter screen (AID 1259365)
Method in brief: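 Luminescence from CellTiter-Glo, developed 30min at room temperature, reports viability of wild-type HCT-116 cells treated 2hr with compounds at 37 C and 5% CO2 after overnight plating.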

[11] = qHTS assay to identify small molecule agonists of the sonic hedgehog signaling (Shh) pathway - cell viability counter screen (AID 1259366)
Method in brief: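 Cytotoxicity counter screen run in the same wells as the Shh reporter assay. NIH/3T3 cells carrying a Gli1 response element–driven luciferase were treated with DMSO-dissolved compounds for 24hr, and live-cell protease activity was measured with CellTiter-Fluor.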

[12] = qHTS assay to identify small molecule antagonists of the sonic hedgehog signaling (Shh) pathway - cell viability counter screen (AID 1259367); also: % is scaled to controls: 0 for no effect and ±100 for the full control effect; nearly all actives have a fitted effect of over 55% in size
Method in brief: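 Seed 3T3 Gli1-Luc cells at 2,000 per well; incubate 4 hr; add compound in DMSO, then conditioned medium; incubate at 37C with 5% CO2; add CellTiter-Fluor after 23 hr; read fluorescence 1 hr later.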

[13] = qHTS assay to identify small molecule agonists of the sonic hedgehog signaling (Shh) pathway (AID 1259368; calls by dose curve;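 also: NIH/3T3-derived 3T3Gli1-Luc cells carrying a stable Gli1-driven firefly luciferase reporter; series mostly up to about 92 µM; % is scaled to controls: 0 for no effect and ±100 for the full control effect; nearly all actives have a fitted effect of over 15% in size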)
Method in brief: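 NIH/3T3-derived 3T3Gli1-Luc cells with stably integrated Gli1-driven firefly luciferase, 2,000 cells/well, compounds added after 4 hr. Incubated 24 hr at 37C, 5% CO2; luminescence read after 30 min with luciferase reagent at room temperature.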

[14] = qHTS assay to identify small molecule antagonists of the sonic hedgehog signaling (Shh) pathway (AID 1259369; calls by dose curve; also: % is scaled to controls: 0 for no effect and ±100 for the full control effect; nearly all actives have a fitted effect of over 45% in size)
Method in brief: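 NIH/3T3-derived Gli1-Luc reporter cells plated 4 h, dosed with compound, then stimulated with conditioned medium for 24 h at 37 C. Firefly luciferase luminescence read after 30 min with detection reagent at room temperature.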

[15] = qHTS assay to identify small molecule agonists of the androgen receptor (AR) signaling pathway in the presence of an antagonist - cell viability counter screen (AID 1259379);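 also: MDA-kb2 human breast cancer cells carrying an MMTV luciferase reporter; series mostly up to about 92 µM; % is scaled to controls: 0 for no effect and ±100 for the full control effect; nearly all actives have a fitted effect of over 25% in size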
Method in brief: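 MDA-kb2 cells (MMTV-luciferase, AR/GR), 3,000/well, 5 h attachment, then 3.0 µM nilutamide (final) and compounds at 15 concentrations. Viability by CellTiter-Fluor fluorescence after 16 h at 37 °C, 0% CO2, in the reporter wells.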

[16] = qHTS assay to identify small molecule agonists of the estrogen receptor beta (ER-beta) signaling pathway - cell viability counter screen (AID 1259380); also: % is scaled to controls: 0 for no effect and ±100 for the full control effect; nearly all actives have a fitted effect of over 30% in size
Method in brief: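 ER-beta-UAS-bla HEK293T cells in medium with 2% charcoal-stripped FBS, pre-incubated 6 hr, then treated 16 hr at 37C. Cytotoxicity read in the same wells by CellTiter-Glo luminescence after 30 min at room temperature.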

[17] = target: Androgen receptor (Homo sapiens) (UniProt P10275); assay: qHTS assay to identify small molecule antagonists of the androgen receptor (AR) signaling pathway using the MDA cell line in the presence of 0.5 nM R1881 (AID 1259243)
Method in brief: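 MDA-kb2 cells (MMTV-luciferase, responsive to AR and GR) at 3,000/well, rested 5 h at 37C, 0% CO2, then given compounds plus 0.5 nM R1881 (final) for 16 hr. Luciferase read with ONE-Glo after 30 min at room temperature.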

[18] = qHTS assay to identify small molecule phospholipidosis (PLD) inducers (AID 1259344; active = well fitted curve in the direction sought with a large enough effect; an effect the other way counts as inactive or inconclusive; also: % is scaled to controls: 0 for no effect and ±100 for the full control effect)
Method in brief: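 Quantitative HTS in HepG2: compound plus LipidTOX Red dye for 24 h, paraformaldehyde fixation with Hoechst 33342, widefield high-content imaging; amiodarone as positive and DMSO as negative control.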

[19] = target: Estrogen receptor beta (Homo sapiens) (UniProt Q92731); assay: qHTS assay to identify small molecule agonists of the estrogen receptor beta (ER-beta) signaling pathway (AID 1259377; active = well fitted activation curve with a large enough effect in the signal ratio in the repeat runs, not every such curve was filed as active; the % refers to the signal ratio; also: % is scaled to controls: 0 for no effect and ±100 for the full control effect)
Method in brief: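 HEK293T ER-beta-UAS-bla; 2% charcoal-stripped FBS; cells pre-incubated 6 hr, compound 16 hr, 37C/5% CO2; LiveBLAzer B/G FRET substrate 2 h RT; fluorescence intensity read.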

[20] = target: Estrogen receptor beta (Homo sapiens) (UniProt Q92731); assay: qHTS assay to identify small molecule antagonists of the estrogen receptor beta (ER-beta) signaling pathway (AID 1259378; active = well fitted inhibition curve with a large enough effect in the signal ratio in the repeat runs, not every such curve was filed as active; the % refers to the signal ratio; also: potency is read from the fitted curve at half-maximal effect)
Method in brief: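 ER-beta-UAS-bla HEK293T cells in 2% charcoal-stripped FBS medium treated with compound plus 1nM final 17-beta-estradiol for 16 hr at 37C. Beta-lactamase reporter read by FRET substrate fluorescence after 2 hours at room temperature.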

Chain of Estrogen receptor (Homo sapiens) (P03372 whole entry, looked up): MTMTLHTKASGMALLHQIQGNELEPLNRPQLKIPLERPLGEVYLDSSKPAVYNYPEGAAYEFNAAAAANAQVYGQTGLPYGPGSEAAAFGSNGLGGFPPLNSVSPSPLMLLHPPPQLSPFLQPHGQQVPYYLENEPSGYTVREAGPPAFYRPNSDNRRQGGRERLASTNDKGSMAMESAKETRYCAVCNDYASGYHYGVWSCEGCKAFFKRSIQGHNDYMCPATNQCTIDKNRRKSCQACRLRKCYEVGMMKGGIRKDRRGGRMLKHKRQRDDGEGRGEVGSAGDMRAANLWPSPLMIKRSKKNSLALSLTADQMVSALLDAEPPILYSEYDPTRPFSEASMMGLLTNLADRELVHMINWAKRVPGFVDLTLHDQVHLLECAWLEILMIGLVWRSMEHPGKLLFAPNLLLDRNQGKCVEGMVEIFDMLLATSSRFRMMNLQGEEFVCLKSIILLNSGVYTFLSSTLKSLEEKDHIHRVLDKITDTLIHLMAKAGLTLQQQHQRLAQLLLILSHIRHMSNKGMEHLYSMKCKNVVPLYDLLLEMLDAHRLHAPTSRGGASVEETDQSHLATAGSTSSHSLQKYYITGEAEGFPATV
Chain of Estrogen receptor beta (Homo sapiens) (Q92731 whole entry, looked up): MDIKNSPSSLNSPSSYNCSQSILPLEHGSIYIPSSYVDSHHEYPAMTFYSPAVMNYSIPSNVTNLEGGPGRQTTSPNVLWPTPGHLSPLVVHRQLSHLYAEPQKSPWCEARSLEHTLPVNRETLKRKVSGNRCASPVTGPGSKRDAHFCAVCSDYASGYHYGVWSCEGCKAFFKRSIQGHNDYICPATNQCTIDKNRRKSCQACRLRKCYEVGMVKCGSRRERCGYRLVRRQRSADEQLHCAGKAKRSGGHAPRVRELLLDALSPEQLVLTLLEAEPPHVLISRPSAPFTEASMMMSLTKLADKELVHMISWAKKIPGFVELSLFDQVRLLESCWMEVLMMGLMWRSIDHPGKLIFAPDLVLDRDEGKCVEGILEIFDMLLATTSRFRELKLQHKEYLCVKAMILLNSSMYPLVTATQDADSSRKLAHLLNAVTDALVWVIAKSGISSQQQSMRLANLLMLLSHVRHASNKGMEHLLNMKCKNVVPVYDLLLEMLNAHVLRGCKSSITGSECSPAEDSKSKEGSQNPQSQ
Chain of Androgen receptor (Homo sapiens) (P10275 whole entry, looked up): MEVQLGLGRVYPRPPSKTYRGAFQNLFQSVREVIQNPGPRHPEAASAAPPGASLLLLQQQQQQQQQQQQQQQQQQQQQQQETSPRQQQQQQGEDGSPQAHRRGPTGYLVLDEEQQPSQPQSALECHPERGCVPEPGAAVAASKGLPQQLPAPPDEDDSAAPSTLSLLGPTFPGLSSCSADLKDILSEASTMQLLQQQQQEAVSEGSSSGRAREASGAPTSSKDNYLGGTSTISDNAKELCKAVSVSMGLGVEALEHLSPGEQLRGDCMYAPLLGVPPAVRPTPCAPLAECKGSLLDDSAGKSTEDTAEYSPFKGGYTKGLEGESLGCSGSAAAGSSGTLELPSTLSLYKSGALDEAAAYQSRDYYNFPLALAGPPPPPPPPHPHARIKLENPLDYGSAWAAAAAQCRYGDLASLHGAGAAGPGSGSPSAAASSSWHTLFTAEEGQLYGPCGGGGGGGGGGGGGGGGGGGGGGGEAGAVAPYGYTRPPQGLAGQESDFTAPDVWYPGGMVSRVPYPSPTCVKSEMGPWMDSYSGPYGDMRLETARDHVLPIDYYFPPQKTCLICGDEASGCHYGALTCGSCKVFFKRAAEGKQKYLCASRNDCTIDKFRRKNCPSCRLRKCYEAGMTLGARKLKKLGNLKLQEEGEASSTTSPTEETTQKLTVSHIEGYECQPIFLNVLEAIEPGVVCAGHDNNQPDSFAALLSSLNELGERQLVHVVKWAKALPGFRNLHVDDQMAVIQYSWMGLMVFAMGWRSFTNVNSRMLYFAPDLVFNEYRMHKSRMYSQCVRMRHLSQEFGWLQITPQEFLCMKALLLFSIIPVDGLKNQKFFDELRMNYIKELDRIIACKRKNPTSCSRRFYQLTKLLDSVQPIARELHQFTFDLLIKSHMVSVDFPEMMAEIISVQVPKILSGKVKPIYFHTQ

CC(C)c1ccc(C=O)cc1
inactive: Potency [1] | Potency [2] | Potency [3] | Potency [4] | Potency [5] | outcome [6] | outcome [7] | outcome [8] | Potency [9] | outcome [10] | outcome [11] | outcome [12] | outcome [13] | Potency [14] | outcome [15] | outcome [16]

OC[C@H]1O[C@@H](O[C@@H]2[C@@H](CO)O[C@](O)(CO)[C@H]2O)[C@H](O)[C@@H](O)[C@H]1O
inactive: Potency [1] | Potency [2] | Potency [3] | Potency [5] | outcome [6] | outcome [7] | Potency [17] | outcome [8] | outcome [18] | Potency [9] | outcome [10] | outcome [12] | outcome [13] | Potency [14] | outcome [15] | outcome [16]

O=S(=O)(O)c1ccc2c(N=Nc3ccc(S(=O)(=O)O)c4ccccc34)c(O)c(S(=O)(=O)O)cc2c1
inactive: activity change, negative = cytotoxicity [1] 5.55% [at 6.97 µM] | activity change, negative = cytotoxicity [2] 2.74% [at 6.97 µM] | activity change [3] 8.43% [at 6.97 µM, stronger effect = higher value] | activity change, negative = cytotoxicity [4] 7.14% [at 6.97 µM] | cytotoxicity increase [5] -1.78% [at 6.97 µM] | outcome [18] | activity change, negative = inhibition [9] 1.26% [at 8.39 µM] | activity change, negative = cytotoxicity [10] -10.4% [at 8.39 µM] | viability change, negative = cytotoxic [11] -12.8% [at 8.39 µM] | viability change, negative = cytotoxic [12] -12.4% [at 8.39 µM] | activity change [13] -2.14% [at 8.39 µM] | activity change, negative = inhibition [14] 39.1% [at 8.39 µM] | activity change, negative = cytotoxicity [15] -15.5% [at 8.39 µM] | activity change, negative = cytotoxicity [16] 3.66% [at 8.39 µM]

O=C(O)[C@H](O)c1ccccc1
inactive: Potency [1] | Potency [2] | Potency [3] | Potency [4] | outcome [6] | outcome [7] | outcome [8] | outcome [18] | Potency [9] | outcome [11] | outcome [12] | outcome [13] | Potency [14] | outcome [15] | outcome [16]

CCCCOC(=O)C(C)O (configuration not stated)
inactive: Potency [1] | Potency [2] | Potency [3] | Potency [4] | Potency [5] | outcome [7] | outcome [8] | Potency [9] | outcome [10] | outcome [11] | outcome [12] | outcome [13] | Potency [14] | outcome [15] | outcome [16]

CCC(C)OC(C)CC (configuration not stated)
active: Potency [20] 28.3 µM
inactive: Potency [1] | Potency [2] | Potency [3] | Potency [4] | Potency [5] | outcome [7] | outcome [8] | Potency [9] | outcome [10] | outcome [11] | outcome [12] | outcome [13] | Potency [14] | Potency [19] | outcome [15]

C#CCN[C@@H]1CCc2ccccc21
inactive: Potency [1] | Potency [2] | Potency [3] | Potency [4] | outcome [7] | Potency [17] | outcome [8] | outcome [18] | Potency [9] | outcome [10] | outcome [12] | outcome [13] | Potency [14] | Potency [19] | outcome [15] | outcome [16]

CC1(C)[C@H]2CC[C@](C)(C2)[C@H]1O
inactive: Potency [1] | Potency [2] | Potency [3] | Potency [4] | Potency [5] | outcome [7] | outcome [8] | Potency [9] | outcome [12] | outcome [13] | Potency [14] | Potency [19] | outcome [15] | outcome [16]

— PubChem BioAssay (Tox21)
